Experimental data as given in PubChem BioAssay (Tox21).
Records with an inconclusive call do not appear. Calls of active or inactive are those of the source. Unless noted, calls follow the shape of the full dose curve.

Assays:
[1] = Nuclear factor erythroid 2-related factor 2/antioxidant responsive element (Nrf2/ARE) small molecule agonists: qHTS cell viability counter screen in human keratinocytes (AID 1919968; active = well fitted curve in the direction sought with a large enough effect in the repeat runs; an effect the other way counts as inactive or inconclusive; also: nearly all actives have a fitted effect of over 55% in size)
Procedure, shortened: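 Parallel cytotoxicity read: KeratinoSens HaCaT cells, compound treatment 23 h, viability by CellTiter-Fluor fluorescence 1 h post-reagent.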

[2] = Nuclear factor erythroid 2-related factor 2/antioxidant responsive element (Nrf2/ARE) small molecule agonists: luciferase reporter gene qHTS assay in human keratinocytes (AID 1919969); also: nearly all actives have a fitted effect of over 35% in size
[3] = biological target: Gonadotropin-releasing hormone receptor (Homo sapiens) (UniProt P30968); assay: Human gonadotropin-releasing hormone receptor (GnRHR) small molecule agonists, calcium flux assay in GnRHR-HEK293 cells (AID 1920063); also: nearly all actives have a fitted effect of over 35% in size
Chain of Gonadotropin-releasing hormone receptor (Homo sapiens) (P30968 whole entry, looked up): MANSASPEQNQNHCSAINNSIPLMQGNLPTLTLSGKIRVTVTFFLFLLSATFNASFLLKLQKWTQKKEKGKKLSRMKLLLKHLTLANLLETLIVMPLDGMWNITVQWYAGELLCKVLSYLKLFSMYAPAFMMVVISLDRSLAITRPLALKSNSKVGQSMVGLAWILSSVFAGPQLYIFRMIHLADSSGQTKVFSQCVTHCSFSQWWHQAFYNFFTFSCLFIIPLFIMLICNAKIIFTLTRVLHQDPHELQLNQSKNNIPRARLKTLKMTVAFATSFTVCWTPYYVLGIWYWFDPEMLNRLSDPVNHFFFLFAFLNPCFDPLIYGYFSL
Procedure, shortened: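 Calcium flux, agonist mode, human GnRHR stably integrated in HEK293; dye 1 h at 37 C before compound; Ex/Em=480/540 kinetic read, 3 min; 15 concentrations, triplicate.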

[4] = biological target: KiSS-1 receptor (Homo sapiens) (UniProt Q969F8); assay: Human kisspeptin (KISS1R) small molecule agonists, calcium flux assay in KISS1R-HEK293 cells (AID 1920064; active = well fitted curve in the direction sought with a large enough effect in the repeat runs; an effect the other way counts as inactive or inconclusive)
Chain of KiSS-1 receptor (Homo sapiens) (Q969F8 whole entry, looked up): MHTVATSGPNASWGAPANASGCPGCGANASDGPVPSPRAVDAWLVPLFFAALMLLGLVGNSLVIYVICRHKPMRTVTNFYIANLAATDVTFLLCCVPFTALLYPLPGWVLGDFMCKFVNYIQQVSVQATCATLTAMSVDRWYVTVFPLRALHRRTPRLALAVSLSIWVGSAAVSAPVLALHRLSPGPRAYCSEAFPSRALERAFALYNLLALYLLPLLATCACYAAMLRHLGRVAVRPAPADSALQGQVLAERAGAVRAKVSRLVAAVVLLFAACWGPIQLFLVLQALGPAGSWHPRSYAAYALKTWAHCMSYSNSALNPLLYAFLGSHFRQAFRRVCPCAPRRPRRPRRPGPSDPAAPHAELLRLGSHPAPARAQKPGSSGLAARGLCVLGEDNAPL
Procedure, shortened: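 Triplicate 15-concentration series were applied to dye-loaded human KISS1R HEK293 cells, and agonist-evoked calcium fluorescence was captured for 3 min.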

[5] = G protein-coupled receptor (GPCR) small molecule agonists, calcium flux assay: HEK293 wild type cell line counter screen (AID 1920065)
Procedure, shortened: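 Non-specific calcium responders were flagged by adding DMSO-dissolved compounds to dye-loaded cells and reading 480/540 nm fluorescence each second for 3 min; ATP served as positive control.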

[6] = p53 small molecule agonists, cell-based qHTS assay with human liver microsomes (AID 1963577);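 also: p53 response element beta-lactamase reporter cells with liver microsomes plus NADPH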
Procedure, shortened: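 Compounds act here after metabolic activation: human liver microsomes and NADPH, both at 0.5 mg/mL final, were co-added to p53RE-bla cells. Incubation ran 16 h at 37 C, followed by LiveBLAzer detection.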

[7] = p53 small molecule agonists, cell-based qHTS assay with rat liver microsomes: qHTS cell viability counter screen (AID 1963580); also: nearly all actives have a fitted effect of over 45% in size
Procedure, shortened: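 Counter screen for cytotoxicity under metabolic activation: rat liver microsomes and NADPH, 0.5 mg/mL final each, added with compounds to p53RE-bla HCT-116 cells; 16 h at 37 C, then ATP luminescence read.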

[8] = p53 small molecule agonists, cell-based qHTS assay: qHTS cell viability counter screen (AID 1963581); also: nearly all actives have a fitted effect of over 45% in size
Procedure, shortened: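 Multiplexed with the reporter read, a CellTiter-Glo step (30 min, room temperature) gauges ATP-based viability of HCT-116 p53RE-bla cells after 16 h compound incubation at 37 C.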

[9] = p53 small molecule agonists, cell-based qHTS assay (AID 1963582; active = well fitted activation curve with a large enough effect in the signal ratio in the repeat runs, not every such curve was filed as active; the % refers to the signal ratio)
Procedure, shortened: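 Beta-lactamase reporter cells (p53RE-bla) treated with compounds for 16 h at 37 C; FRET substrate, 2 h, room temperature; fluorescence intensity.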

[10] = biological target: 5-hydroxytryptamine receptor 2A (Homo sapiens) (UniProt P28223); assay: 5-hydroxytryptamine receptor 2A (HTR2A) small molecule antagonists, cell-based qHTS assay (AID 1963586); also: nearly all actives have a fitted effect of over 45% in size
Chain of 5-hydroxytryptamine receptor 2A (Homo sapiens) (P28223 whole entry, looked up): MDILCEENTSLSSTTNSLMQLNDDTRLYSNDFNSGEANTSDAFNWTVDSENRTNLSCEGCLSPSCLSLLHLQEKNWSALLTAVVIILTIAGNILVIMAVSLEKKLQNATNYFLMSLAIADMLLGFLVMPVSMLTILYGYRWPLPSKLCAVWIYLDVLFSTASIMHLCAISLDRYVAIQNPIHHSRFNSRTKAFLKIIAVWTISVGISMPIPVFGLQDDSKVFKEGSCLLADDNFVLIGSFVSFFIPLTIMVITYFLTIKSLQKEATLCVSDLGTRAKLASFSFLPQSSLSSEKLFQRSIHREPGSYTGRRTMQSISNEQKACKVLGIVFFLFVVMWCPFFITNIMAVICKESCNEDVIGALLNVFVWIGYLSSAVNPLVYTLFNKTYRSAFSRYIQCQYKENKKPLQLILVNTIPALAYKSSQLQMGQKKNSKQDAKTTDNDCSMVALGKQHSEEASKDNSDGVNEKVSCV
Procedure, shortened: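 CHO cells stably expressing human HTR2A were plated for 18 h at 37 C, then loaded with calcium dye for 1 h. Compounds were preincubated 5 min at room temperature before DOI (4 nM solution) was added. Kinetic fluorescence was read for 3 min.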

[11] = biological target: 5-hydroxytryptamine receptor 2A (Homo sapiens) (UniProt P28223); assay: 5-hydroxytryptamine receptor 2A (HTR2A) small molecule agonists, cell-based qHTS assay (AID 1963587); also: nearly all actives have a fitted effect of over 30% in size
Procedure, shortened: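 HTR2A-CHO cells, plated 18 h at 37 C/5% CO2, dye-loaded 1 h at 37 C; compounds in DMSO added by pin tool (agonist mode). Intracellular calcium flux read as kinetic fluorescence on FDSS over 2 min at 1 s intervals.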

[12] = biological target: Muscarinic acetylcholine receptor M1 (Homo sapiens) (UniProt P11229); assay: Cholinergic receptor muscarinic 1 (CHRM1) small molecule antagonists, cell-based qHTS assay (AID 1963588); also: nearly all actives have a fitted effect of over 40% in size
Chain of Muscarinic acetylcholine receptor M1 (Homo sapiens) (P11229 whole entry, looked up): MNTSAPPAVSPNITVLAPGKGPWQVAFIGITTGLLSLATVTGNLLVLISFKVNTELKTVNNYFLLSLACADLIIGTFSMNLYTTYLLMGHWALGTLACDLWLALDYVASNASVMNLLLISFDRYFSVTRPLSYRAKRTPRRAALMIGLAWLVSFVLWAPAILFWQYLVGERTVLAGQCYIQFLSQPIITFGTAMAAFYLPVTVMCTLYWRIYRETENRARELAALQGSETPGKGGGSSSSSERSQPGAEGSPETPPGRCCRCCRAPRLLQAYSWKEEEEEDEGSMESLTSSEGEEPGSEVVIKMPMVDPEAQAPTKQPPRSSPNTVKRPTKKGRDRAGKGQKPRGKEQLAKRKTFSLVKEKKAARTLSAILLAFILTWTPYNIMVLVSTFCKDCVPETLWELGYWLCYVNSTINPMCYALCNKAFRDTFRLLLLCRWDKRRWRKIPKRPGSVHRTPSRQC
Procedure, shortened: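 Compounds were tested at 15 concentrations in three independent runs. Dye-loaded CHRM1-CHO cells were exposed 5 min at room temperature before stimulation by acetylcholine added at 50nM. Intracellular calcium was read kinetically on FDSS for 3 min.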

[13] = biological target: Muscarinic acetylcholine receptor M1 (Homo sapiens) (UniProt P11229); assay: Cholinergic receptor muscarinic 1 (CHRM1) small molecule agonists, cell-based qHTS assay (AID 1963589); also: nearly all actives have a fitted effect of over 35% in size
Procedure, shortened: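 qHTS, 15-point titration, 3 independent runs: compounds pin-transferred onto dye-loaded CHRM1-CHO cells (human M1), calcium fluorescence followed every second to detect agonism.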

[14] = cAMP Responsive Elements (CRE) small molecule agonists, cell-based qHTS assay (AID 1963590)
Procedure, shortened: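 Quantitative HTS for CRE agonists: HEK 293T CRE-bla cells, overnight plating, 3 h compound incubation at 37 C/5% CO2, then 2 h room-temperature LiveBLAzer B/G FRET substrate loading.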

[15] = biological target: Beta-2 adrenergic receptor (Homo sapiens) (UniProt P07550); assay: Adrenergic beta2 receptor (ADRB2) small molecule antagonists, cell-based qHTS assay (AID 1963592); also: series mostly up to about 92 µM; nearly all actives have a fitted effect of over 50% in size
Chain of Beta-2 adrenergic receptor (Homo sapiens) (P07550 whole entry, looked up): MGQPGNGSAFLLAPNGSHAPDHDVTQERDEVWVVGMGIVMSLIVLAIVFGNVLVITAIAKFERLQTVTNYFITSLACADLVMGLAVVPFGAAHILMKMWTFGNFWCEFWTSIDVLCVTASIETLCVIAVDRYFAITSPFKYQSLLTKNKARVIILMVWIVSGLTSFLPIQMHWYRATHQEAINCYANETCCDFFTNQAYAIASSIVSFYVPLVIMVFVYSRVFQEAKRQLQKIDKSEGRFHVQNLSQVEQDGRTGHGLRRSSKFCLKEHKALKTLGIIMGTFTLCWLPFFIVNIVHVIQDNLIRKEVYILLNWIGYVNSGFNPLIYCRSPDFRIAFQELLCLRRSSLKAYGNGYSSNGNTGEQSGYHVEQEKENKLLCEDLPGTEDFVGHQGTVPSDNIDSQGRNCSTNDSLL
Procedure, shortened: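 Assay format: CHO-ADRB2 cells, 18-20hr seeding at 37C/5% CO2, then compound plus 1nM isoproterenol agonist mix for 0.5hr RT. Homogeneous time-resolved fluorescence cAMP detection after 1hr, expressed as 665/615 nm ratio.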

[16] = biological target: Beta-2 adrenergic receptor (Homo sapiens) (UniProt P07550); assay: Adrenergic beta2 receptor (ADRB2) small molecule agonists, cell-based qHTS assay (AID 1963593);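 also: CHO cells stably overexpressing human ADRB2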
Procedure, shortened: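 CHO cells stably over-expressing ADRB2 were plated overnight at 37C, then dosed with compounds plus a stimulation mix containing 100uM IBMX and 25uM Ro-20-1724 for 0.5hr at room temperature. cAMP was measured by HTRF competition, 1hr.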

[17] = biological target: D(2) dopamine receptor (Homo sapiens) (UniProt P14416); assay: Dopamine D2 receptor (DRD2) small molecule agonists, cell-based qHTS assay (AID 1963594); also: nearly all actives have a fitted effect of over 35% in size
Chain of D(2) dopamine receptor (Homo sapiens) (P14416 whole entry, looked up): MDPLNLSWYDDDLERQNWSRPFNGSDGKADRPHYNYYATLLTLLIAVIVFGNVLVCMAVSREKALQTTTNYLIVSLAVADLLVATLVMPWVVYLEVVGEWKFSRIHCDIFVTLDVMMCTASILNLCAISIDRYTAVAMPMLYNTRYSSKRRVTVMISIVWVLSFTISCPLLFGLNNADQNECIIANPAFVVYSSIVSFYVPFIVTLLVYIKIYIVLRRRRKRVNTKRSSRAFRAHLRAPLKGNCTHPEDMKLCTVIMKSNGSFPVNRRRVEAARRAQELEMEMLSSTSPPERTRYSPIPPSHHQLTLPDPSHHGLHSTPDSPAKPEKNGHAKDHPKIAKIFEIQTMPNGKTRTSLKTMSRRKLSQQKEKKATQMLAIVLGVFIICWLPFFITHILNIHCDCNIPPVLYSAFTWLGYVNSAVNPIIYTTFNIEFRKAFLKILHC
Procedure, shortened: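 HEK293 cells stably expressing DRD2 were cultured 24 h at 37 C, then given Ro20-1724 (0.1 mM final) and compounds for 10 min at room temperature. NKH477 (200nM) was then added for 30 min. cAMP was read by HTRF.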

[18] = biological target: D(2) dopamine receptor (Homo sapiens) (UniProt P14416); assay: Dopamine D2 receptor (DRD2) small molecule antagonists, cell-based qHTS assay (AID 1963595; active = well fitted inhibition curve with a large enough effect in the signal ratio in the repeat runs, with a control signal flat; the % refers to the signal ratio)
Procedure, shortened: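 Stable D2 receptor HEK293 line, 24 h after seeding. Compound preincubated 10 min, then quinpirole (12 nM) with forskolin analogue NKH477 (200 nM), 30 min, room temperature. Detection by time-resolved FRET of cAMP.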

[19] = cAMP Responsive Elements (CRE) small molecule antagonists, cell-based qHTS assay (AID 1963591; active = well fitted inhibition curve with a large enough effect in the signal ratio in the repeat runs, not every such curve was filed as active; the % refers to the signal ratio)
Procedure, shortened: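 Fluorescence intensity from cleaved LiveBLAzer B/G substrate (2 h, room temperature) quantified CRE-bla activity in HEK 293T cells exposed 3 h to compound with 0.25 uM final NKH477.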

Measured: Potency

CO[Si](C)(OC)c1ccccc1
inactive: [1] | [2] | [3] | [4] | [5] | [6] | [7] | [8] | [9] | [10] | [11] | [12] | [13] | [14] | [15] | [16] | [17] | [18]

CC(CC(C#N)(c1ccccc1)C(C)C)N(C)C (stereo unspecified)
inactive: [1] | [2] | [3] | [4] | [5] | [6] | [7] | [8] | [10] | [11] | [13] | [14] | [19] | [15] | [16] | [17] | [18]

Oc1ccccc1Cc1ccccc1O
inactive: [1] | [2] | [3] | [4] | [5] | [6] | [7] | [8] | [10] | [11] | [12] | [13] | [14] | [19] | [15] | [16] | [17] | [18]

CCCCC(CC)CN (stereo unspecified)
inactive: [1] | [2] | [3] | [4] | [5] | [6] | [7] | [8] | [9] | [10] | [11] | [13] | [14] | [19] | [15] | [17] | [18]

Cc1ccc(=O)n(-c2ccccc2)c1
inactive: [1] | [2] | [3] | [4] | [5] | [6] | [7] | [8] | [9] | [12] | [14] | [19] | [15] | [18]

COC(C)(OC)OC
inactive: [1] | [2] | [3] | [4] | [5] | [6] | [7] | [8] | [9] | [10] | [11] | [12] | [13] | [14] | [15] | [17] | [18]

CCCCCCC/C=C/C=O
inactive: [1] | [2] | [3] | [4] | [5] | [6] | [7] | [8] | [9] | [10] | [11] | [12] | [13] | [19] | [15] | [16] | [17] | [18]

CC(c1cc(C(C)(C)C)cc(C(C)(C)C)c1O)c1cc(C(C)(C)C)cc(C(C)(C)C)c1O
inactive: [1] | [2] | [3] | [4] | [5] | [6] | [7] | [8] | [9] | [10] | [11] | [13] | [14] | [17] | [18]

Cc1cc(CC(=O)O)c(C)n1-c1ccc(Cl)cc1
inactive: [1] | [2] | [3] | [4] | [5] | [6] | [7] | [8] | [10] | [11] | [12] | [13] | [15] | [16] | [18]

CCOc1cc(N)c(Cl)cc1C(=O)NCC1CN(Cc2ccc(F)cc2)CCO1 (stereo unspecified)
inactive: [1] | [2] | [3] | [4] | [5] | [6] | [7] | [8] | [9] | [14] | [19] | [15] | [17] | [18]

CCCC(=O)OCCC(C)C
inactive: [1] | [2] | [3] | [4] | [5] | [6] | [7] | [8] | [9] | [11] | [12] | [13] | [14] | [19] | [15] | [17] | [18]

C[C@@H]1O[C@@H](O[C@@H]2[C@@H](O)[C@H](OCCc3ccc(O)c(O)c3)O[C@H](CO[C@@H]3O[C@H](CO)[C@@H](O)[C@H](O)[C@H]3O)[C@H]2OC(=O)/C=C/c2ccc(O)c(O)c2)[C@H](O)[C@H](O)[C@H]1O
inactive: [1] | [2] | [3] | [4] | [5] | [6] | [7] | [8] | [9] | [11] | [12] | [13] | [14] | [19]

Nc1ccc(C(=O)OCC(O)CO)cc1 (stereo unspecified)
inactive: [1] | [2] | [3] | [4] | [5] | [6] | [7] | [8] | [9] | [11] | [12] | [14] | [19] | [15] | [17] | [18]

C[C@]12CCC(=O)C=C1CC[C@@H]1[C@@H]2CC[C@@]2(C)[C@H]1CC[C@]2(O)C(=O)CO
inactive: [1] | [2] | [3] | [4] | [5] | [6] | [7] | [8] | [9] | [10] | [11] | [12] | [13] | [15] | [16] | [17]

O=C(O)c1ccccc1NCCc1ccccc1
inactive: [1] | [2] | [3] | [4] | [5] | [6] | [7] | [8] | [9] | [10] | [11] | [12] | [13] | [19] | [15] | [17] | [18]

CCCC(C)C(=O)OCC (stereo unspecified)
inactive: [1] | [2] | [3] | [4] | [5] | [6] | [7] | [8] | [9] | [10] | [11] | [12] | [13] | [14] | [19] | [16] | [17] | [18]
